Source: PubChem BioAssay
Pf growth 48h – P. falciparum growth inhibition at 48 hours (one generation). 310,000 compounds, 5.9% hits. P. falciparum luciferase growth in erythrocytes, 48 h. Potency, µM (series often up to 28.7 µM), for inactives: top-dose activity change, negative = inhibition, usual class: inhibitors; also: potency is read from the fitted curve at half-maximal effect
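Compounds are pin-transferred into medium, infected erythrocytes (2% hematocrit, 0.1% parasitemia final) are added, and plates sit one parasite generation at 37 C in 5% CO2. Detection reagent is then added and luminescence measured.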
HCV inh – blocks hepatitis C virus. Huh7.5.1 HCVcc-Cre infection, luciferase reporter, 44 h. Potency, µM (titrated, usually from 41.8 µM), without a hit: top-dose activity change, negative = inhibition, hits mostly inhibitors. 340,000 compounds, 3.4% hits. AID 651820; also: potency is read from the fitted curve at half-maximal effect
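Reporter virus HCVcc-Cre (~0.5 moi) infects cells exposed to compound; seeding density 1,000 cells/well with 4 h settling beforehand. Luminescence, 15 sec read, taken 44 h post-infection following a 15 min RT substrate incubation.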
HCMV antiviral – human cytomegalovirus inhibition | HFF cells, HCMV-luciferase reporter, 72 h; hits give low values | activity change, negative = inhibition, % at 57.5 µM | 410,000 compounds, 4.5% hits | AID 1259415; in the data active = activity change below about -60%; inconclusive = no clear call, values can overlap the other calls; inactive = above about -39%
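Luciferase read-out from HCMV-luciferase-infected HFFs (MOI 1 PFU/cell) 72 h post infection at 37C; compounds added after 16 h cell attachment; activity normalized between buffer-only basal and Salinomycin (10uM) inhibitor controls.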
Pf growth 96h – P. falciparum growth inhibition at 96 hours; P. falciparum luciferase reporter growth, 96 h; Potency, µM (highest dose often 28.7 µM), inactives show top-dose activity change, negative = inhibition, most hits filed as inhibitors; 320,000 compounds, 6.9% hits; AID 504834; also: potency is read from the fitted curve at half-maximal effect
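Infected RBCs, 2% Hct / 0.05% parasitemia final; luciferase-reporter P. falciparum; cpd 96 h, 37 C, 5% CO2; luciferase detection reagent; luminescence.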
* marks the source's active call; other numbers are inactive results; ? = inconclusive; / = no result shown; [ ] = another dose, or the depositor's remark. Sampled rows, rich in hits. Any-hit rate of the full collection: about 13%. Unless noted, calls follow the shape of the dose curve; as a rule, active = well fitted inhibition curve with a large enough effect; inconclusive = small, poorly fitted or top-dose-only effect, or another doubt; inactive = no such curve, though single readings can be large or run the other way. % is scaled to controls: 0 for no effect and ±100 for the full control effect.

SMILES	Pf growth 48h	HCV inh	HCMV antiviral	Pf growth 96h
Cc1cccc(NC(=O)c2ccc(N3CCOCC3)c([N+](=O)[O-])c2)n1	54%	?	?	0%
Cc1cc(C)c2nc(/N=C(\N)NC(=O)Nc3ccccc3)nc(C)c2c1	1.9µM*	11µM*	?	13µM*
Cc1ccc(CNC(=O)C2CCN(S(=O)(=O)c3c(C)noc3/C=C/c3cccs3)CC2)cc1	/	/	-27	/
CCOC(=O)c1cc(-c2ccccc2)nn1CC1CC(c2ccc(OC)cc2)=NO1 (configuration not stated)	/	?	-11	/
COc1ccc(/C=N/NC(=S)Nc2cc(S(=O)(=O)N3CCOCC3)ccc2N2CCOCC2)cc1O	?	10µM*	-30	?
C[n+]1cn(CC(O)COCc2ccccc2)c2ccccc21 (configuration not stated)	?	15%	-1	4.7µM*
CCOc1ccc(Cc2nccc3cc(OCC)c(OCC)cc23)cc1OCC	?	/	/	4.1µM*
COc1cccc(-c2cc(C(=O)N3CCN(S(=O)(=O)c4ccc(Br)cc4)CC3)[nH]n2)c1	-17%	9%	-24	13µM*
CCc1nc(C)cn1S(=O)(=O)c1ccc(Cl)c(Cl)c1OC	/	/	-75*	/
Cc1ccccc1NC(=O)c1c(NC(=O)c2ccccc2)sc2c1CCC2	/	/	21	/
C=CCn1cnc2c(c1=O)c1nc3ccccc3nc1n2/N=C/c1cccc(OC)c1OC	?	?	-31	-10%
CN(Cc1ccccc1)S(=O)(=O)c1cc(Br)cc2c1N(C(=O)C1CC1)CC2	/	/	-71*	/
O=C(CSc1nc2ccc(Nc3nc(N4CCOCC4)nc(N4CCOCC4)n3)cc2s1)Nc1ccccc1	/	/	0	/
COc1ccc(S(=O)(=O)N2CCC[C@@H]2C(=O)N2CCC[C@H]2C(=O)NCc2ccncc2)cc1C	/	/	11	/
O=C(COc1coc(CN2CCN(c3ccccc3)CC2)cc1=O)Nc1ccc(F)cc1	?	?	-83*	0%
Cc1ccc(NCC(=O)Nc2cccc(S(=O)(=O)N(C)C)c2)cc1S(=O)(=O)N1CCCCCC1	?	10µM*	-81*	?
CCCCCCCCCC(=O)N/N=C(\C)c1cccnc1	-26%	16%	11	?
CNC[C@H](O)c1ccc(OC(=O)C(C)(C)C)c(OC(=O)C(C)(C)C)c1	?	/	/	3.2µM*
C=CC[C@@H]1C=C[C@H](O/N=C/[C@@H](NS(=O)(=O)c2ccc(C)cc2)[C@H](C)/C=C/CC(=O)OC)[C@@H](CO)O1	10%	1%[8.37 µM]	/	-27%
CCC(C)(C)n1nnnc1C(C(C)C)N(CCCO)Cc1cc2cc(C)ccc2[nH]c1=O (configuration not stated)	?	-4%	18	13µM*
C=CCCC1CN(Cc2ccc(OC)cc2)S(=O)(=O)c2c(Oc3cc(C)c(C)c(C)c3)cccc2O1 (configuration not stated)	/	/	-18	/
COc1cc2cccc(OC)c(=O)c2c(O)c1OC	58%	5%	147	101%
CC(=O)c1ccc(OCCCC(=O)Nc2cc(S(=O)(=O)N3CCCCC3)ccc2C)cc1	?	?	-22	13µM*
Cc1ccc(NC(=O)c2c(C(F)(F)F)nn(C)c2SCc2cccc(C(F)(F)F)c2)cc1C	?	?	-88*	?
COC(=O)[C@]1(CC(C)C)N[C@H](c2ccc(-c3ccc(F)cc3)cc2)[C@@H]2C(=O)N(C)C(=O)[C@@H]21	3.3µM*	14%	32	6.6µM*
SMILES	Pf growth 48h	HCV inh	HCMV antiviral	Pf growth 96h
OCC1(Cc2cccc(Cl)c2)CCCN(Cc2cnn(-c3ccccc3)c2)C1 (configuration not stated)	8.3µM*	?	0	-8%
Cc1ccc(CNC(=O)Cn2c(=O)n(-c3ccc(Cl)cc3)c(=O)c3c(C)c(C)sc32)cc1	/	/	11	/
CC(C)N(C(=O)[C@H]1C[C@H](CC(=O)NCCCN(C)C)C(=O)N2CCc3c([nH]c4cc(CCC(=O)N(C)C)ccc34)[C@]12C)C(C)C	/	0.32µM*	-14	/
COc1ccc(NC(=O)CCCCCn2nnc3ccccc3c2=O)cc1	-22%	?	15	-17%
COc1cc(/C=N/N=C2/NC(=O)C(c3ccccc3)S2)ccc1O (configuration not stated)	-16%	8%	-65*	-12%
CCN1CCN(Cc2ccc(NC(=O)c3ccc(C)c(NC(=O)c4nccnc4N)c3)cc2C(F)(F)F)CC1	5.2µM*	10µM*	-73*	2.6µM*
COCCN1Cc2cccc(C(=O)Nc3cccc(-c4nc5ccccc5[nH]4)c3)c2C1=O	1.9µM*	?	-69*	?
COc1ccc(Cc2c(C)nn(-c3nc(C)c(C(=O)Nc4ccc(C)cc4C)s3)c2C)cc1	/	/	9	/
O=C(COc1coc(CN2CCN(c3ccc(F)cc3)CC2)cc1=O)Nc1ccccc1	?	?	-20	-5%
O=C(Nc1ccc(F)cc1F)c1cc(-c2ccc(Cl)cc2)on1	/	/	0	/
CC(C)(C)c1ccc(C(=O)NCCc2csc(-c3ccc(Cl)cc3)n2)cc1	/	/	-11	/
O=C(NC1CCN(Cc2ccccc2)CC1)C1CCN(S(=O)(=O)c2cccc3nsnc23)CC1	20%	8%	-62*	87%
COc1ccc2oc(C(=O)N3CCN(S(=O)(=O)c4cccc([N+](=O)[O-])c4)CC3)c(C)c2c1	?	4%	-67*	8.3µM*
CC1=C(C(=O)Nc2cccc(Cl)c2)C2(CCCCCC2)OC1=O	/	/	-6	/
COc1ccccc1N1CCN(C(=O)CCn2nc(C)c(S(=O)(=O)N3CCCC3)c2C)CC1	/	/	7	/
CCOC(=O)c1cc(OC(=O)c2ccc(OC)c(OC)c2)n(-c2ccccc2)n1	/	/	30	/
CCOC(=O)CCc1c(C)nc(SCCN2CCCC2)c(C#N)c1C	?	?	-4	5.2µM*
CCOC(=O)C1=C[C@]2(CC)CCCN3CCc4c(n1c1ccccc41)[C@@H]32	5.2µM*	-5%[8.37 µM]	-34	3.7µM*
O=[N+]([O-])c1cc(CN2CCOCC2)c2cccnc2c1O	4.1µM*	0%	/	-16%
O=C1c2ccccc2NC(c2c(Cl)cccc2Cl)N1Cc1ccccc1 (configuration not stated)	13µM*	?	4	-19%
COc1ccc(NC(=O)CSc2oc(-c3cccs3)nc2S(=O)(=O)c2ccccc2)c(OC)c1	/	/	1	/
Cc1cc(NC(=O)c2ccccc2)ccc1NC(=O)Cc1ccccc1	-12%	2%	-24	4.1µM*
Cc1ccc(NC(=O)c2c(C)oc3c2C2=NCCN2C=N3)cc1F	/	/	-12	/
COc1ccc(/C=C/C(=O)NCCc2ccc(OC)c(OC)c2)cc1	?	-1%	-16	-24%
COc1ccc(/C=N/Nc2ncnc3c2[nH]c2ccc(C)cc23)c(OC)c1OC	?	?	-80*	?
SMILES	Pf growth 48h	HCV inh	HCMV antiviral	Pf growth 96h
CN(C)S(=O)(=O)c1ccc(N2CCCC2)c(C(=O)NNC(=O)c2ccccc2)c1	7.4µM*	9%	-23	?
O=[N+]([O-])c1cccc(S(=O)(=O)NCc2ccncc2)c1	34%	13µM*	?	50%
Cc1cc2c(=O)n(C)c(SCC(=O)NC3CCCC3)nc2s1	?	6%	-17	13%
CCOC(=O)N1CCN(C(=O)c2cn(C)c(=O)c3c2c2ccccc2n3C)CC1	?	?	130	/
CS(=O)(=O)c1cccc(-c2nnc(NC(=O)c3ccc4c(c3)OCCO4)o2)c1	/	/	18	/
COc1cc(NC(=O)c2cccc(C)c2)c(OC)cc1NC(=O)CN1CCOCC1	?	?	-36	-1%
CN1CCN(S(=O)(=O)c2cccc(C(=O)Nc3sc4c(c3-c3nc5ccccc5[nH]3)CCCC4)c2)CC1	2.9µM*	3.5µM*	66	3.3µM*
